Test results taken from PubChem BioAssay AID1159580 (chemical genetic matrix, 2015).
In all, about 5,500 compounds went through this assay and about 2,000 (36%) were called active. Roughly 18% stayed inconclusive and do not appear here. Rule as the data show it: active = normalized growth mostly below about 0.91 (no sharp cut-off); inconclusive = no clear call, values can overlap the other calls; inactive = mostly above about 0.92. The list shows a part of the results.

Test: chemical genetic growth profiling, strain panel (AID 1159580);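 also: tested at 20 µM; growth read once vehicle control cultures reached saturation at 30 °C; 1 = growth at the plate median or of vehicle wells; lower values mean less growth of the strain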
Settings: growth OD
[1] = S. cerevisiae deletion strains, locus YAL013W, strain DEP1, hits give low values
[2] = S. cerevisiae deletion strains, locus YBR229C, strain ROT2, hits give low values
[3] = S. cerevisiae deletion strains, locus YDL101C, strain DUN1, hits give low values
[4] = S. cerevisiae deletion strains, locus YDR150W, strain NUM1, hits give low values
[5] = S. cerevisiae deletion strains, locus YEL061C, strain CIN8, hits give low values
[6] = S. cerevisiae deletion strains, locus YGR078C, strain PAC10, hits give low values
[7] = S. cerevisiae deletion strains, locus YHR030C, strain SLT2, hits give low values
[8] = S. cerevisiae deletion strains, locus YHR087W, strain rtc3, hits give low values
[9] = S. cerevisiae deletion strains, locus YJR043C, strain POL32, hits give low values
[10] = S. cerevisiae deletion strains, locus YJR075W, strain HOC1, hits give low values
[11] = S. cerevisiae deletion strains, locus YLR039C, strain RIC1, hits give low values
[12] = S. cerevisiae deletion strains, locus YLR058C, strain SHM2 (second series), hits give low values
[13] = S. cerevisiae deletion strains, locus YLR085C, strain ARP6, hits give low values
[14] = S. cerevisiae deletion strains, locus YLR262C, strain YPT6, hits give low values
[15] = S. cerevisiae deletion strains, locus YML094W, strain GIM5, hits give low values
[16] = S. cerevisiae deletion strains, locus YMR219W, strain ESC1, hits give low values
[17] = S. cerevisiae deletion strains, locus YMR263W, strain SAP30, hits give low values
[18] = S. cerevisiae deletion strains, locus YNL153C, strain GIM3, hits give low values
[19] = S. cerevisiae deletion strains, locus YNL298W, strain CLA4 (second series), hits give low values
[20] = S. cerevisiae deletion strains, locus YNL322C, strain KRE1, hits give low values
[21] = S. cerevisiae deletion strains, locus YNR030W, strain Alg12, hits give low values
[22] = S. cerevisiae deletion strains, locus YPL055C, strain LGE1, hits give low values
[23] = S. cerevisiae deletion strains, locus YPL241C, strain CIN2, hits give low values
[24] = S. cerevisiae deletion strains, locus YPR135W, strain CTF4, hits give low values

Measured: normalized growth

CCOC(=O)c1ccc(Oc2ncc(C(F)(F)F)cc2Cl)cc1
inactive: [1] 1.04 | [2] 0.995 | [3] 0.957 | [4] 1 | [5] 0.996 | [6] 0.993 | [7] 0.829 | [8] 0.987 | [9] 0.98 | [10] 0.917 | [11] 0.889 | [12] 0.975 | [13] 1.08 | [14] 0.862 | [15] 1.04 | [16] 0.992 | [17] 0.988 | S. cerevisiae deletion strains, locus YMR307W, strain GAS1, hits give low values 0.68 | [18] 1.01 | [19] 0.985 | [20] 0.986 | [21] 0.974 | [22] 1.08 | [23] 0.862 | [24] 1.17

CCOC(=O)c1ccc(N2CC3CCCCN3C2c2ccc(Cl)c(Cl)c2)cc1 (centres undefined)
active: [14] 0.744
inactive: [1] 0.989 | [2] 0.974 | S. cerevisiae deletion strains, locus YCL061C, strain MRC1, hits give low values 0.991 | [3] 1 | S. cerevisiae deletion strains, locus YDL134C, strain PPH21, hits give low values 1.01 | [4] 0.992 | [5] 0.993 | [6] 0.992 | S. cerevisiae deletion strains, locus YGR229C, strain SMI1, hits give low values 1 | [7] 0.971 | [8] 0.992 | S. cerevisiae deletion strains, locus YJL187C, strain SWE1, hits give low values 0.982 | [9] 1.01 | [10] 0.998 | [11] 0.889 | [12] 0.997 | [13] 0.97 | [15] 0.972 | [16] 0.984 | [17] 0.976 | [18] 0.997 | [19] 1.02 | [20] 1 | [21] 0.997 | [22] 0.922 | [23] 0.987 | [24] 0.893 | S. cerevisiae strains, strain wild type, hits give low values 1.01
